# Laboratory results as given in PubChem BioAssay (EPA / NIEHS).
# “And” between values parts separate entries of the source, which are not always exact repeats. Equal entries are not always repeated. Results filed as inconclusive are left out. Some structures have more than one record in an assay (separate samples or runs), and their calls can disagree. The source made the active and inactive calls. How the source made its calls, unless noted: active means hit-call score of the fitted dose curve at least 0.9, where 1 is the maximum; inconclusive means response in the unintended direction; inactive means score below 0.9.
# Key:
# [1] = target: Nuclear receptor subfamily 1 group I member 2 (Mus musculus) (UniProt O54915); experiment: ATG_mPXR_XSP2: Attagene TRANS-FACTORIAL Multi-Species (XSP1) HepG2 Assay for mouse Pregnane X Receptor (PXR) (AID 2283831)
# Outline: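 HepG2 cells transiently transfected with GAL4-UAS reporter units expressing chimeric NR-GAL4 proteins; reporter mRNA measured 24 h after dosing by RT-PCR with 6-FAM labelling and capillary electrophoresis, gain of signal relative to DMSO.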
# [2] = target: zebrafish Thyroid Hormone Receptor alpha (TRa), thraa (gene 30670) (UniProt Q98867); experiment: ATG_zfTRa_XSP2: Attagene TRANS-FACTORIAL Multi-Species (XSP1) HepG2 Assay for zebrafish Thyroid Hormone Receptor alpha (TRa) (AID 2283832);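 further: actives raise zebrafish TRa-Gal4 reporter transcript above DMSO baseline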
# Outline: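 HepG2, transient MRTU transfection, exogenous NR-Gal4 chimeras; 24 h dosing; mRNA readout via RT-PCR/CE fluorescence; positive direction vs DMSO.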
# [3] = test system: zebrafish Peroxisome Proliferator-activated Receptor gamma (PPARg), gene 557037; experiment: ATG_zfPPARg_XSP2: Attagene TRANS-FACTORIAL Multi-Species (XSP2) HepG2 Assay for zebrafish Peroxisome Proliferator-activated Receptor gamma (PPARg) (AID 2283833);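 further: actives increase reporter signal over DMSO so AC50 reflects activation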
# Outline: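 HepG2 cells transiently transfected with GAL4-UAS reporter units expressing a zebrafish PPARg–GAL4 chimera; compound exposure 24 h. Reporter mRNA quantified by RT-PCR with fluorescent labelling and capillary electrophoresis; gain of signal fitted relative to DMSO baseline.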
# [4] = test system: turtle Thyroid Hormone Receptor, alpha (TRa), gene 101949057; experiment: ATG_trTRa_XSP2: Attagene TRANS-FACTORIAL Multi-Species (XSP1) HepG2 Assay for turtle Thyroid Hormone Receptor, alpha (TRa) (AID 2283834);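 further: hits raise reporter mRNA over the DMSO baseline so AC50 marks activators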
# Outline: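 HepG2 cells transiently transfected with multiplexed GAL4-UAS reporter units expressing chimeric NR-Gal4 proteins were dosed for 24 hours. Reporter mRNA was quantified by RT-PCR with 6-FAM labelling and capillary electrophoresis, gain of signal scored against DMSO.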
# [5] = target: zebrafish Thyroid Hormone Receptor beta (TRb), thrb (gene 30607) (UniProt Q9PVE4); experiment: ATG_zfTRb_XSP2: Attagene TRANS-FACTORIAL Multi-Species (XSP1) HepG2 Assay for zebrafish Thyroid Hormone Receptor beta (TRb) (AID 2283836)
# Outline: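 Transfect HepG2 with multiple reporter transcription units, dose chemical, incubate 24 h. Isolate RNA, reverse-transcribe, amplify and fluorescently label reporter sequences, digest with HpaI, then resolve by capillary electrophoresis. Positive direction fitted against DMSO.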
# [6] = ATG_XTT_Cytotoxicity_XSP2: Cytotoxicity Assessment in the Attagene TRANS-FACTORIAL Multi-Species (XSP2) HepG2 Assay (AID 2283837)
# Outline: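 XTT-based cell number read-out in human HepG2 liver cells carrying transfected reporter units, measured 24 h after chemical dosing. Activity is signal loss versus DMSO baseline.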
# [7] = target: human Thyroid hormone Receptor alpha (TRa), THRA (gene 7067) (UniProt P10827); experiment: ATG_hTRa_XSP2: Attagene TRANS-FACTORIAL Multi-Species (XSP2) HepG2 Assay for human Thyroid hormone Receptor alpha (TRa) (AID 2283838)
# Outline: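 Reporter transcripts were read by RT-PCR with fluorescent primer extension, HpaI digestion and capillary electrophoresis. These came from HepG2 cells carrying multiplexed TRa-Gal4 TRANS constructs, harvested 24 hours after dosing. The medium also held 6-alpha-fluorotestosterone (3 nM) and norgestrel (1.5 nM), and increases were fitted against DMSO.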
# [8] = target: frog Thyroid hormone Receptor alpha (TRa), thra-a (gene 397942) (UniProt P15204); experiment: ATG_frTRa_XSP2: Attagene TRANS-FACTORIAL Multi-Species (XSP2) HepG2 Assay for frog Thyroid hormone Receptor alpha (TRa) (AID 2283839);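 on AC50: AC50 reflects induction of frog TRa-driven reporter mRNA above DMSO baseline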
# Outline: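 HepG2 cells transiently transfected with multiplexed GAL4-UAS reporter units expressing chimeric frog TRα-Gal4; reporter mRNA read 24 h after dosing by RT-PCR, FAM-labelled primer extension, HpaI digest and capillary electrophoresis. Gain of signal fitted versus DMSO.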
# [9] = target: human Thyroid hormone Receptor beta (TRb), THRB (gene 7068) (UniProt P10828); experiment: ATG_hTRb_XSP2: Attagene TRANS-FACTORIAL Multi-Species (XSP2) HepG2 Assay for human Thyroid hormone Receptor beta (TRb) (AID 2283840);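 further: actives raise reporter mRNA so potency reflects agonist-like gain of signal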
# Outline: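 HepG2 cells were transiently transfected with GAL4-UAS multiplexed reporter units expressing chimeric NR-Gal4 proteins, dosed 24 h; reporter mRNA was quantified by RT-PCR, fluorescent labeling, HpaI digestion and capillary electrophoresis, fitted for gain of signal versus DMSO.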
# [10] = test system: Sodium/Iodide Symporter (NIS), SLC5A5 (gene 6528); experiment: CPHEA_Stoker_NIS_Inhibition_RAIU: CPHEA's Radioactive Iodide Uptake (RAIU) Assay for Sodium/Iodide Symporter (NIS) Inhibition, Stoker and Laws Labs (AID 2283841)
# Outline: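 Test chemicals, six concentrations from 0.001 to 100uM in 0.5% DMSO, were co-incubated with carrier-free 125I (final 329pM) on hNIS-HEK293T-EPA monolayers in pH 7.4 HEPES-buffered HBSS. Plates stood 2 hours at room temperature, then were washed cold and counted.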
# [11] = CPHEA_Stoker_NIS_Cytotoxicity: Cytotoxicity Assessment for CPHEA's Radioactive Iodide Uptake (RAIU) Assay for Sodium/Iodide Symporter (NIS) Inhibition, Stoker and Laws Labs (AID 2283897);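 on AC50: active means loss of ATP signal versus DMSO meaning cytotoxicity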
# Outline: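 Viability in hNIS-HEK293T-EPA cells is scored as a drop in luciferase-detected ATP following 2-hour room-temperature exposure (0.001–100uM; triplicate wells, three cell passages), with DMSO as negative control.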
# [12] = CEETOX_H295R_11DCORT_noMTC: CeeTox H295R High-throughput Steroidogenesis Assay for 11-Deoxycortisol (11DCORT), maximum tolerated concentration (MTC) filtered results only (AID 2283911; active means hit-call score of the fitted dose curve at least 0.9, where 1 is the maximum; inactive means score below 0.9); conditions: actives raise or lower the signal
# Outline: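 HPLC-MS/MS read-out of 11-deoxycortisol after MTBE extraction of H295R medium. Cells: forskolin 10 uM pre-stimulation 48 h, chemical 48 h, 0.1% DMSO final. Bidirectional fit vs DMSO baseline; no MTC filtering.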
# [13] = CEETOX_H295R_OHPREG_noMTC: CeeTox H295R High-throughput Steroidogenesis Assay for OH-Pregnenolone (OHPREG), maximum tolerated concentration (MTC) filtered results only (AID 2283912; active means hit-call score of the fitted dose curve at least 0.9, where 1 is the maximum; inactive means score below 0.9); conditions: actives raise or lower the signal
# Outline: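 H295R; 10 uM forskolin 48 h pre-stim; test cpd in DMSO (0.1% final) 48 h; media MTBE-extracted, HPLC-MS/MS for OH-pregnenolone; bidirectional fit vs DMSO; no MTC (MTT) filtering.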
# [14] = CEETOX_H295R_OHPROG_noMTC: CeeTox H295R High-throughput Steroidogenesis Assay for OH-Progesterone (OHPROG), maximum tolerated concentration (MTC) filtered results only (AID 2283914; active means hit-call score of the fitted dose curve at least 0.9, where 1 is the maximum; inactive means score below 0.9); conditions: actives raise or lower the signal
# Outline: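 Medium hormone measured by reverse-phase C18 HPLC with positive electrospray MS/MS after MTBE liquid-liquid extraction. Cells had 48 h forskolin (10 uM) prestimulation, then 48 h chemical dosing. Gain or loss of signal fitted relative to DMSO baseline.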
# [15] = CEETOX_H295R_ANDR_noMTC: CeeTox H295R High-throughput Steroidogenesis Assay for Androstenedione (ANDR), maximum tolerated concentration (MTC) filtered results only (AID 2283915; active means hit-call score of the fitted dose curve at least 0.9, where 1 is the maximum; inactive means score below 0.9); conditions: actives raise or lower the signal
# Outline: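 Androstenedione secreted into medium was measured by LC-MS/MS after MTBE extraction. Human adrenal H295R cells received 10 uM forskolin for 48 h before 48 h chemical exposure (0.1% DMSO). Gain or loss fitted against DMSO, including concentrations above the MTT-derived MTC.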
# [16] = CEETOX_H295R_CORTISOL_noMTC: CeeTox H295R High-throughput Steroidogenesis Assay for Cortisol, maximum tolerated concentration (MTC) filtered results only (AID 2283916; active means hit-call score of the fitted dose curve at least 0.9, where 1 is the maximum; inactive means score below 0.9); conditions: actives raise or lower the signal
# Outline: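 H295R human adrenal cells prestimulated 48 h with 10 uM forskolin, then exposed 48 h to chemical in 0.1% DMSO; cortisol in medium quantified by HPLC-MS/MS; bidirectional fit vs DMSO baseline, concentrations not MTT-filtered for MTC.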
# [17] = CEETOX_H295R_CORTIC_noMTC: CeeTox H295R High-throughput Steroidogenesis Assay for Corticosterone (CORTIC), maximum tolerated concentration (MTC) filtered results only (AID 2283917; active means hit-call score of the fitted dose curve at least 0.9, where 1 is the maximum; inactive means score below 0.9); conditions: actives raise or lower the signal
# Outline: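 Corticosterone secreted into the medium was measured by reverse-phase C18 HPLC with tandem MS after MTBE extraction. Cells (H295R) had 48 h forskolin (10 uM) stimulation before 48 h chemical exposure; gain or loss of signal was fitted relative to DMSO.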
# [18] = CEETOX_H295R_DOC_noMTC: CeeTox H295R High-throughput Steroidogenesis Assay for DOC, maximum tolerated concentration (MTC) filtered results only (AID 2283918; active means hit-call score of the fitted dose curve at least 0.9, where 1 is the maximum; inactive means score below 0.9); conditions: actives raise or lower the signal
# Outline: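 H295R cells prestimulated 48 h with 10 uM forskolin, then exposed 48 h to chemical in 0.1% DMSO. 11-Deoxycorticosterone in medium measured by MTBE extraction and HPLC-MS/MS; bidirectional fit vs DMSO, no MTC filter.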
# [19] = CEETOX_H295R_ESTRADIOL_noMTC: CeeTox H295R High-throughput Steroidogenesis Assay for Estradiol, maximum tolerated concentration (MTC) filtered results only (AID 2283919; active means hit-call score of the fitted dose curve at least 0.9, where 1 is the maximum; inactive means score below 0.9); conditions: actives raise or lower the signal
# Outline: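 Readout: dansyl-derivatized estradiol quantified by LC-MS/MS in medium from H295R cells dosed 48 h (0.1% DMSO) following 48 h forskolin (10 uM) prestimulation. Gain or loss of signal fitted against DMSO; no MTC filtering applied.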
# [20] = ATG_M_61_XSP2: Attagene TRANS-FACTORIAL Multi-Species (XSP2) HepG2 Assay for M61 Transcription Factor (Internal Marker) (AID 2283835; active means hit-call score of the fitted dose curve at least 0.9, where 1 is the maximum; inactive means score below 0.9;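 further: reporter mRNA of an internal background marker read by RT-PCR and capillary electrophoresis; active means a rise in signal above the DMSO baseline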)
# Outline: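 Transient MRTU transfection of human HepG2; 24 h chemical dosing with 3 nM 6-alpha-fluorotestosterone + 1.5 nM norgestrel added for AR stimulation. RNA isolated, RT, PCR, FAM-labelled, HpaI cut, CE read. Positive direction vs DMSO.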
# Sequence of Nuclear receptor subfamily 1 group I member 2 (Mus musculus) (O54915 whole entry, looked up, the tested form may be a part): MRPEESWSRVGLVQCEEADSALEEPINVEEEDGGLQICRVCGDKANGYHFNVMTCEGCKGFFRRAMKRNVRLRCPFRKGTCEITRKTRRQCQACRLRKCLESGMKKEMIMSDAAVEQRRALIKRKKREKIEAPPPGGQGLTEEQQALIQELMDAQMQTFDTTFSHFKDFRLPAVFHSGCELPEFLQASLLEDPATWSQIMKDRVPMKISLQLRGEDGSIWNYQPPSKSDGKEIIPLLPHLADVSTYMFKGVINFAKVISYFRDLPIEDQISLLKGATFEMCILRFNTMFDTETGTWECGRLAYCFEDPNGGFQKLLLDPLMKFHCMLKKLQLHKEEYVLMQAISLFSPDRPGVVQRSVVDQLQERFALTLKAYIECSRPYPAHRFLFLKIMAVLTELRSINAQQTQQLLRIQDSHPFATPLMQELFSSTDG
# Sequence of zebrafish Thyroid Hormone Receptor beta (TRb), thrb (gene 30607) (Q9PVE4 whole entry, looked up): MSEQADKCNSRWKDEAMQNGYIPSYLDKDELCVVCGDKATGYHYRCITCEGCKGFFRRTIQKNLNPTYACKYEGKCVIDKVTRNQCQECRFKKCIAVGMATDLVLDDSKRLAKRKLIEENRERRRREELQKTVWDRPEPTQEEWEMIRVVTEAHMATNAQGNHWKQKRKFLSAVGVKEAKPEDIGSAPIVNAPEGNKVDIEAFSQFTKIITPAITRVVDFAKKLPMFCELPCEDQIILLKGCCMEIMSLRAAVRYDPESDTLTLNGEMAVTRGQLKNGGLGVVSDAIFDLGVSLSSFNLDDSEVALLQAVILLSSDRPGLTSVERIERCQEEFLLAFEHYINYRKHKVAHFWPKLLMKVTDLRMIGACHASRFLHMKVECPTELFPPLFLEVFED
# Sequence of human Thyroid hormone Receptor beta (TRb), THRB (gene 7068) (P10828 whole entry, looked up, the tested form may be a part): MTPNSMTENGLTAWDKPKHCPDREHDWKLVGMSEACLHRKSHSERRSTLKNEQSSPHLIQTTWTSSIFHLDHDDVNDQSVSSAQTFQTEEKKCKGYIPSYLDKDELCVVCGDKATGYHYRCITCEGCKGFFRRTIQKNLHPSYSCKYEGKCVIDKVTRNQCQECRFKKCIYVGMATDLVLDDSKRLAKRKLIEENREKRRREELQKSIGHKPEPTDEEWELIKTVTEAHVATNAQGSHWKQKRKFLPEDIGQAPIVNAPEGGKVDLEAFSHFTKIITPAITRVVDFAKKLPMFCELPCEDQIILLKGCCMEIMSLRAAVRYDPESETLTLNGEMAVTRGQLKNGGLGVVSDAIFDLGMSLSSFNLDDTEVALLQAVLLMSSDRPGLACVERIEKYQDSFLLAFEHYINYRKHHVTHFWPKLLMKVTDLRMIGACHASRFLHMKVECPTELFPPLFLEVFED
# Sequence of human Thyroid hormone Receptor alpha (TRa), THRA (gene 7067) (P10827 whole entry, looked up, the tested form may be a part): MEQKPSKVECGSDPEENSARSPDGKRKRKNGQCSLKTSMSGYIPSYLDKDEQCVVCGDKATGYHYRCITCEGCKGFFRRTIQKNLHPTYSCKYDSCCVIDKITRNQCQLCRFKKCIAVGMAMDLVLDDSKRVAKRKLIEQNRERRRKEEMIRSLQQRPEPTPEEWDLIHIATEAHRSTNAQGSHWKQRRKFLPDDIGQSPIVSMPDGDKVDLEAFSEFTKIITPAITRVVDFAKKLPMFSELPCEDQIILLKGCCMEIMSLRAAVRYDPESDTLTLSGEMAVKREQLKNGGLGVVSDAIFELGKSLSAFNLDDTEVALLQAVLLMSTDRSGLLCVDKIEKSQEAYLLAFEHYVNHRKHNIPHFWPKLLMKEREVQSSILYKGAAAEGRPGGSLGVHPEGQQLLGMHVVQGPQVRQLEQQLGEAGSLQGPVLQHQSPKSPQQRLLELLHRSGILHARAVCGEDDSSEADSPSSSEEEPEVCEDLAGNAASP
# Sequence of frog Thyroid hormone Receptor alpha (TRa), thra-a (gene 397942) (P15204 whole entry, looked up, the tested form may be a part): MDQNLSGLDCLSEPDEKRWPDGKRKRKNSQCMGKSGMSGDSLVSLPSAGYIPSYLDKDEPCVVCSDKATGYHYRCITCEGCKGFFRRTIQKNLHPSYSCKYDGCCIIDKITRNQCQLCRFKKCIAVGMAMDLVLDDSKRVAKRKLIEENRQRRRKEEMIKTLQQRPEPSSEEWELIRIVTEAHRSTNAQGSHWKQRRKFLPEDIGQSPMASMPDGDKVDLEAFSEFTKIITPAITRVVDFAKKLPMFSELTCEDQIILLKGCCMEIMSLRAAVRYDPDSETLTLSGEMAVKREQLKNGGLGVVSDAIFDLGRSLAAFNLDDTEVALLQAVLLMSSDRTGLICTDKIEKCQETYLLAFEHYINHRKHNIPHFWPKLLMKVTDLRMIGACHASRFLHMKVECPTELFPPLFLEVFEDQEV
# Sequence of zebrafish Thyroid Hormone Receptor alpha (TRa), thraa (gene 30670) (Q98867 whole entry, looked up, the tested form may be a part): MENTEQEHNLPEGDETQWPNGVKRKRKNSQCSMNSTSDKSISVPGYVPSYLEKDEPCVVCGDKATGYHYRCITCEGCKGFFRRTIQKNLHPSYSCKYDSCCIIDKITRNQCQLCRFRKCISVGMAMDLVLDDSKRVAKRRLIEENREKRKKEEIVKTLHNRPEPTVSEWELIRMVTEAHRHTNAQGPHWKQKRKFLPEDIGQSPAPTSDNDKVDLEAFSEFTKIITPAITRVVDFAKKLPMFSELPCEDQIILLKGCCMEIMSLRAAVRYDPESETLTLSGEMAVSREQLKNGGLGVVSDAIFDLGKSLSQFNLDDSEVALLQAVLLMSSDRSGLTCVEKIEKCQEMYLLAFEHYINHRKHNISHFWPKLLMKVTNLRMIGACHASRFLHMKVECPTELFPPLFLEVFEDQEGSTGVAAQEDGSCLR
smiles,measurement,setting,value
O=c1cc(-c2ccc(O)cc2)oc2cc(O)cc(O)c12,AC50,[1],26.9 µM (active)
same,outcome,[2],inactive
same,outcome,[3],inactive
same,AC50,[4],26.7 µM (active)
same,outcome,[4],inactive
same,outcome,[5],inactive
same,outcome,[6],inactive
same,AC50,[7],6.26 µM (active)
same,outcome,[7],inactive
same,AC50,[8],39.2 µM (active) and 44.6 µM (active)
same,AC50,[9],7.81 µM (active)
same,outcome,[9],inactive
same,outcome,[10],inactive
same,outcome,[11],inactive
CCCCCCCCOS(=O)(=O)O,outcome,[11],inactive
CCCCCCCCCCOC(=O)c1ccccc1C(=O)OCCCCCCCC,AC50,[12],45.7 µM (active)
same,AC50,[13],41.3 µM (active)
same,AC50,[14],40.4 µM (active)
same,AC50,[15],44 µM (active)
same,outcome,[16],inactive
same,outcome,[17],inactive
same,AC50,[18],33.3 µM (active)
same,outcome,[19],inactive
O=C(O)C(F)(F)OC(F)(F)C(F)(F)OC(F)(F)C(F)(F)C(F)(F)C(F)(F)F,outcome,[10],inactive
CCCCCCCCCCCCOCCOS(=O)(=O)O,AC50,[10],9.92 µM (active)
same,outcome,[11],inactive
CCCCCC1CCC(=O)O1 (stereo not drawn),outcome,[10],inactive
same,outcome,[11],inactive
O=S(=O)(O)C(F)(F)C(F)(F)OC(F)(F)C(F)(F)F,outcome,[10],inactive
CC(=O)N(C)C,outcome,[10],inactive
COC(=O)C(C)Oc1ccc(Oc2ncc(C(F)(F)F)cc2Cl)cc1 (stereo not drawn),outcome,[10],inactive
same,outcome,[11],inactive
same,AC50,[13],14.1 µM (active)
same,AC50,[14],1.86 µM (active)
same,AC50,[19],23.5 µM (active)
COC(=O)c1ccc(C(=O)OC)cc1,outcome,[13],inactive
same,outcome,[14],inactive
same,outcome,[19],inactive
CCCCCCOc1ccc(O)cc1,outcome,[10],inactive
same,outcome,[11],inactive
CC/C(=C(\c1ccccc1)c1ccc(OCCN(C)C)cc1)c1ccccc1,outcome,[1],inactive
same,outcome,[2],inactive
same,outcome,[3],inactive
same,outcome,[20],inactive
same,outcome,[5],inactive
same,outcome,[8],inactive
same,outcome,[9],inactive
same,outcome,[10],inactive
same,AC50,[11],36.2 µM (active)
same,outcome,[11],inactive
CCC(C)COC(=O)CC(C)C (stereo not drawn),outcome,[10],inactive
CC(=O)OC(C)(C)C,outcome,[10],inactive
same,outcome,[11],inactive
COC(=O)c1cccc(C(=O)OC)c1,outcome,[13],inactive
same,outcome,[14],inactive
same,outcome,[15],inactive
same,outcome,[19],inactive
COc1cc(OC)c2ccc(=O)oc2c1,outcome,[13],inactive
same,outcome,[15],inactive
same,outcome,[19],inactive
CC(C)(C)c1ccc(S)cc1,outcome,[1],inactive
same,outcome,[2],inactive
same,outcome,[4],inactive
same,outcome,[20],inactive
same,outcome,[5],inactive
same,outcome,[6],inactive
same,outcome,[7],inactive
same,outcome,[8],inactive
